Assay outcomes from PubChem BioAssay.
Marburg entry inh = Marburg virus entry inhibition; Marburg virus pseudotyped entry inhibition, cell reporter; Potency, µM (top dose mostly 37.8 µM), most hits filed as inhibitors; 1.8% of 300,000 active; AID 540276; calls by dose curve; tested in HEK293 cells
SARS PLpro yeast = blocks SARS-CoV papain-like protease in a yeast assay | S. cerevisiae expressing SARS-CoV PLpro, growth rescue | Potency, µM (top dose mostly 32.9 µM), actives largely listed as activators | 0.19% of 330,000 active; calls by dose curve; also: nearly all actives have a fitted effect of over 55% in size
FMDV inh = antivirals against foot and mouth disease virus. Potency, µM (highest dose often 57.9 µM), actives largely listed as inhibitors. FMDV antiviral cell-based qHTS. AID 1159524. 1.2% of 410,000 active; calls by dose curve; tested in HEK293T cells; also: read-out not given here; nearly all actives have a fitted effect of over 45% in size
LASV entry inh = inhibitors of Lassa virus binding or cell entry; 1.2% of 300,000 active; Lassa virus pseudotype entry inhibition, cell reporter; Potency, µM (doses to about 37.9 µM), most hits filed as inhibitors; AID 540256; calls by dose curve; tested in HEK293 cells; also: nearly all actives have a fitted effect of over 50% in size
HCV inhibitor = HCV inhibition. Huh7.5.1 HCVcc-Cre infection, luciferase reporter, 44 h. Potency, µM (doses to about 41.8 µM), most hits filed as inhibitors. 3.4% of 340,000 active. AID 651820; active = well fitted inhibition curve with a large enough effect; inconclusive = small, poorly fitted or top-dose-only effect, or another doubt; inactive = no such curve, though single readings can be large or run the other way
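Reporter virus HCVcc-Cre (~0.5 moi) infects cells exposed to compound; seeding density 1,000 cells/well with 4 h settling beforehand. Luminescence, 15 sec read, taken 44 h post-infection following a 15 min RT substrate incubation.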
HCMV antiviral = inhibitors of human cytomegalovirus; activity change, negative = inhibition, % at 57.5 µM; HFF cells, HCMV-luciferase reporter, 72 h; active compounds read low; 4.5% of 410,000 active; in the data active = activity change below about -60%; inconclusive = no clear call, values can overlap the other calls; inactive = above about -39%
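After 16 h attachment at 37C, HFF cells received test compound and HCMV-luciferase (1 PFU/cell); reporter luminescence read 72 h later, data normalized against buffer-only and known inhibitor Salinomycin.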
A number is an active result; n = inactive; u = inconclusive; x = not tested or not shown; ! = repeats disagree; [ ] = remark or other dose. Most compounds without a hit are left out; they make up all but 8% or so of the library.

SMILES | Marburg entry inh | SARS PLpro yeast | FMDV inh | LASV entry inh | HCV inhibitor | HCMV antiviral
COc1ccc(C(=O)NCc2nnc(SC)n2-c2ccccc2C)c(OC)c1OC | x | x | n | x | x | x
Cc1ccc(NC(=O)CN2CCN(CCN=CC3=C(O)CC(C)(C)CC3=O)CC2)cc1 | n | n | n | n | n | n
Cc1cc(NC(=O)c2ccc(NC(=O)C3CCCO3)cc2)ccc1Br (centres undefined) | x | n | u | x | n | -74
Cc1cc(Br)cn2c(Cc3ccccc3C(F)(F)F)c(-c3ccco3)nc12 | x | x | x | x | x | n
Cc1ncc(CO)c(/C=N/Nc2ccc(C(F)(F)F)cn2)c1O | 3.98µM | n | n | u | u | -96.1
CC1CN=C(c2cc(Cl)c(N)c(Cl)c2)c2c3ccccc3nn21 (centres undefined) | x | x | x | x | x | n
CCCNC(=O)c1ccc2c(=O)c(O)c(-c3ccc(Cl)c([N+](=O)[O-])c3)[nH]c2c1 | x | n | n | x | 5.01µM | n
CN(c1ccccc1)S(=O)(=O)c1cccc(NC(=O)CSc2nncs2)c1 | u | n | 10µM | 10.3µM | u | n
Cc1cc2nc(/C=C/c3cccnc3)[nH]c2cc1C | x | n | n | x | n | -92
CCCCCn1c2c(c(=N)c3ccccc31)CCC2 | u | n | n | u | u | -96
O=C(NCc1ccc(F)c(F)c1)c1cnc(N2CCN(CCc3ccccc3)C2=O)o1 | x | x | x | x | x | n
CCCc1nc2ccc(C)cn2c1Cc1ccccc1C(F)(F)F | x | x | n | x | x | -69.1
Cc1nn(Cc2ccccc2)c(Cl)c1C(=O)NCCc1ccccc1 | x | n | n | x | n | n
O=C(Nc1ccc(Cl)cn1)c1cc2ccccc2o1 | u | n | n | u | u | n
Cc1ccc(OCCn2cc(C(=O)C3CCCCC3)c3ccccc32)cc1 | n | x | n | u | x | -101
COc1ccc(-n2c(C)c(C(C)=O)c3cc(OC(C)=O)ccc32)cc1 | x | n | n | x | u | -80
CCC(=NCCc1c[nH]c2ccccc12)c1c(O)n(C)c(=O)n(C)c1=O | u | n | 16µM | u | 4.5µM | -75
N#Cc1ccc2nc(-c3ccc(CN4CCC(c5nc6ccccc6[nH]5)CC4)cc3)c(-c3ccccc3)nc2c1 | x | x | x | x | x | n
CCOC(=O)c1c(NC(=O)COC(=O)c2cccnc2OCC)sc(C(=O)N(CC)CC)c1C | u | n | 15.8µM | u | u | n
O=C(NCC(=O)N1CCN(Cc2c(F)cccc2Cl)CC1)c1cccs1 | x | x | n | x | x | n
COc1ccc(N(C(=O)c2cccc(C)c2)S(=O)(=O)c2ccc(C)cc2)cc1 | x | x | n | u | x | n
O=C(COc1nncc2ccccc12)Nc1c(F)c(F)c(F)c(F)c1F | n | n | n | n | n | n
Cc1ccc(C(C[N+](=O)[O-])c2c(N)n(C)c(=O)n(C)c2=O)cc1 (centres undefined) | x | n | n | x | n | n
COC(=O)C(=Cc1ccccc1[N+](=O)[O-])C(=O)OC | x | n | 15.8µM | x | u | -95.9
CCC(=O)Nc1cccc(-c2nc3ncccc3o2)c1C | x | n | n | x | n | n
SMILES | Marburg entry inh | SARS PLpro yeast | FMDV inh | LASV entry inh | HCV inhibitor | HCMV antiviral
Cc1cc2c(C)nc(-c3ccccc3)nc2o1 | n | n | n | n | 3.55µM | n
Cc1ccc2c(c1)/C(=C/c1ccc(F)cc1)C(=O)N2 | x | n | u | x | 11µM | n
CCOc1ccc(C(=O)CN2C(=O)NC3(CCCCCC3)C2=O)cc1 | n | n | n | n | u | n
C[C@H]1[C@@H]2O[C@H]2CCO[C@H]1c1cccc(Br)c1 | n | x | x | x | x | x
O=[N+]([O-])c1ccc(N/N=C/c2ccc(O)c(O)c2O)c(S(=O)(=O)N2CCOCC2)c1 | n | n | u | n | u | n
CCC(c1nnnn1Cc1ccc(F)cc1)N1CCN(C2CCCCC2)CC1 (centres undefined) | 13µM | n | u | u | n | n
O=[N+]([O-])c1ccc(S(=O)(=O)NCCN2CCOCC2)cc1 | n | n | n | n | n | n
Cc1ccc(C)c(CN2C(=O)c3ccccc3S(=O)c3ccc(C(=O)NCc4ccco4)cc32)c1 (centres undefined) | u | x | n | u | x | n
Cn1c(=O)c2c(nc(CN3CCN(CCO)CC3)n2Cc2cccc3ccccc23)n(C)c1=O | 12µM | n | n | n | u | n
COc1ccc(C(=O)Nc2ccccc2C(=O)N/N=C/c2cccc3ccccc23)cc1 | u | n | 0.316µM | u | n | n
CC(C)Cn1cc(NC(=O)NCc2ccc(Cl)cc2)c2ccccc2c1=O | x | x | n | n | x | -105
Cc1ccc(C(=O)CCS(=O)(=O)c2ccc(F)cc2)cc1 | x | n | n | x | u | -99
CO/N=C(\c1nonc1N)N1CCN(c2ccc(Cl)cc2[N+](=O)[O-])CC1 | u | n | 35µM | u | u | n
O=C(Nc1ccc(Oc2ccc3c(c2)C(=O)N(c2ccc(O)cc2)C3=O)cc1)c1cccs1 | u | n | n | n | n | -78
CC(=O)OC[C@H]1O[C@H](C#Cc2ccccc2Cl)C=C[C@@H]1OC(C)=O | n | x | x | x | x | x
Cc1cccc2cc(CN(Cc3ccco3)C(=O)c3ccco3)c(=O)[nH]c12 | n | n | n | n | n | n
Oc1cccc(Nc2nc(-c3ccccc3)nc3ccccc23)c1 | u | n | u | u | 3.5µM | u
CCc1noc(C)c1C(=O)NC1CCCc2c1cnn2-c1cc(C)cc(C)c1 (centres undefined) | x | n | n | x | n | n
Cc1ccc(C)c(Nc2nn3c(=O)c4ccc(C(=O)NCCc5ccccc5)cc4nc3s2)c1 | x | x | n | n | x | n
CCCCn1c(NC(=O)c2ccco2)c(S(=O)(=O)c2ccc(C)cc2)c2nc3ccccc3nc21 | n | n | n | n | n | n
CCOC(=O)c1c(-c2ccc(C)o2)csc1NC(=O)CN1CCCCC1 | u | n | u | u | u | n
O=C1NC(=S)N(c2ccccc2)C(=O)/C1=C/c1ccco1 | u | n | 35.5µM | n | n | n
COc1ccc(CCNC(=O)c2cc(C(=O)c3cc(Cl)ccc3O)cn(CCc3ccc(OC)cc3)c2=O)cc1 | u | n | n | u | u | n
COC(=O)[C@]12C[C@H](CC(=O)NCC34CC5CC(CC(C5)C3)C4)C(=O)N(Cc3ccc4c(c3)OCO4)C1=C[C@H](COCc1ccccc1)O[C@@H]2C | x | x | x | x | x | -63
Cc1ccc(C)c(NC(=O)CCC(=O)N/N=C/c2ccc[nH]2)c1 | u | n | n | 18µM | 3.5µM | -91
Cc1oc(-c2ccccc2NC(=O)c2ccccc2)nc1CNC(=O)C1CC(=O)OC12CCCCC2 (centres undefined) | x | x | n | x | x | x
O=S(=O)(c1cccc(F)c1)N1CCC(Oc2ccc(-n3cnnn3)cc2)CC1 | n | x | u | n | x | -96
CCOC(=O)c1ccc(NC(=O)Nc2ccc(OC)c(OC)c2)cc1 | n | n | n | n | 25.1µM | u
Cc1ccc(C(C)NC(=O)/C(C#N)=C\c2c(C)[nH]c3ccccc23)cc1 (centres undefined) | u | n | n | n | n | -61
